Data on 17 sequences can be found in the supplement of paper PMC6555819.

What all share (experiment): PBM binding z-score (relative to random genomic background probes); higher = stronger binding; sequences stand for … in GC…GCGATTGACAGCGTAGAATGAAGG
For assay [1], the system named is RARb homodimer (NR concentration 270 nM). An outline of the steps: (§1)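 Regression normalization was applied to scanned fluorescence from custom Agilent 4×180K protein-binding microarrays. Before scanning, arrays were incubated 1 h with ligand-free nuclear receptor dimers, and binding was detected with antibodies against each partner (one per run). Binding z-scores use the random background probes as reference.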

For assay [2], the system named is RARg:RXRa (NR concentration 270 nM, RXRa partner concentration 90 nM). An outline of the steps:
as §1

In assay [3] the test system is RARg homodimer (NR concentration 270 nM). An outline of the steps: as §1
Assay [4] has as its system RXRa DBDmut IVT, anti-RXR (DBD mutation: RXRa K156A/R161A, NR concentration 90 nM). An outline of the steps:
as §1

Assay [5] concerns RXRa homodimer (NR concentration 180 nM). An outline of the steps: as §1
Assay [6] relates to THRa:RXRa (NR concentration 90 nM, RXRa partner concentration 90 nM). An outline of the steps: as §1
The test system of assay [7] is THRa homodimer (NR concentration 90 nM). An outline of the steps:
as §1

The test system of assay [8] is VDR homodimer (NR concentration 270 nM). An outline of the steps: as §1

Turning to ATATGTAGGTTAGCTGGGGTCATTAAGACTAGGC, the PBM binding z-score in assay [1] was 3.6; in assay [2], 3.87; in assay [3] it was 3.03; in assay [4], 1.83; in assay [5], 5.15; in assay [6], 5.26. Further, the PBM binding z-score was 3 in assay [7] and 4.98 in assay [8].
With CTCGAAAGGTCGGTTGAGTTGAGTATACGGATAA, the PBM binding z-score in assay [1] is 1.34; in assay [2], 2.4; in assay [3], 2.35; in assay [4] it was 1.33; in assay [5], 1.81; in assay [6], 3.4. In addition, the PBM binding z-score in assay [7] was determined as 0.44; in assay [8], 1.37.
Turning to TCTCGGACGACACGAAAGGTCAGAGCTCGACATC, the PBM binding z-score in assay [1] is 4.33; in assay [2], 4.43; in assay [3], 4.55; in assay [4], 0.759; in assay [5] it was 4.8; in assay [6], 2.77. In addition, the values for the PBM binding z-score in assay [7] and in assay [8] were 0.521 and 0.805, respectively.
CCTTACGGGTCAAAGTTATAGCACGGGTGGTACG: the PBM binding z-score in assay [1] was determined as 2.72; in assay [2], 4.74; in assay [3] it was 3.89; in assay [4], 1.42; in assay [5], 5.29; in assay [6], 2.3. Further, the figures for the PBM binding z-score in assay [7] and in assay [8] were -0.124 and 1.46, respectively.
As to CCTTACGGGTCACTGCAGGTTATAGCATCGGAGT, the PBM binding z-score in assay [1] was found to be 3.23; in assay [2], 4.87; in assay [3], 4.67; in assay [4] it was 1.59; in assay [5], 5.03; in assay [6], 4.41. The PBM binding z-score stood at 0.184 in assay [7] and 1.17 in assay [8].
As to CCGACTGGGGCAAAGGTGACCATACTCAGTACGA, the PBM binding z-score in assay [1] is 1.44; in assay [2] it was 1.9; in assay [3] it was 1.13; in assay [4], -0.244; in assay [5], 2.04; in assay [6], 0.896. Besides, the PBM binding z-score in assay [7] is -0.0809; in assay [8], -0.471.
Turning to GGAACGAGGGGATTCGAGTTGATAGCATGGCGAT, the PBM binding z-score in assay [1] is -0.999; in assay [2] it was -0.337; in assay [3], -0.0526; in assay [4] it was -0.0556; in assay [5], -0.258; in assay [6], 0.618. The results for the PBM binding z-score in assay [7] and in assay [8] were -0.631 and 0.0927, respectively.
In the case of TCTATTAGTTGAAGGGCAACCCACGAGTCCGTTT, the PBM binding z-score stood at 1.55 in assay [1]; 0.894 in assay [2]; 0.882 in assay [3]; 1.69 in assay [4]; 0.809 in assay [5]; 0.474 in assay [6]. The PBM binding z-score in assay [7] is 0.28; in assay [8] it was 1.81.
Turning to AATACAGGGTCAGTAGGCCAGAGTAGGTACGAAT, the PBM binding z-score worked out at 3.07 in assay [1]; 4.31 in assay [2]; 4.31 in assay [3]; 1.86 in assay [4]; 3.73 in assay [5]; 2.38 in assay [6]. Further, the PBM binding z-score in assay [7] came to 0.554; in assay [8], 1.72.
Turning to CCTTACGGGTCACGAAGTTATAGCACGACGAGCG, the PBM binding z-score in assay [1] was found to be 3.14; in assay [2], 5.21; in assay [3] it was 4.74; in assay [4], 1.29; in assay [5], 5.71; in assay [6] it was 2.87. Moreover, the PBM binding z-score in assay [7] came out at 0.0516; in assay [8], 0.721.
For the sequence TCTTGTTGATCAAGCAGGTTAAGAAAGCCTGAGT, the PBM binding z-score in assay [1] is 0.418; in assay [2], -0.0831; in assay [3] it was -0.348; in assay [4] it was 0.561; in assay [5], 0.248; in assay [6] it was 0.444. The PBM binding z-score is -0.1 in assay [7] and 0.0832 in assay [8].
For CCTTACGGGTCACTCCAGGTTAAAGCATCGGAGT, the PBM binding z-score in assay [1] turned out to be 3.23; in assay [2], 4.68; in assay [3] it was 4.54; in assay [4], 1.13; in assay [5], 4.65; in assay [6], 5.26. Moreover, the PBM binding z-score in assay [7] was 0.483; in assay [8], 1.41.
For the sequence CAACCTAGGTCAGGGCCAGTATAGGAGGAACGTT, the PBM binding z-score worked out at 2.7 in assay [1]; 3.49 in assay [2]; 4.18 in assay [3]; 0.0707 in assay [4]; 2.07 in assay [5]; 2.12 in assay [6]. In addition, the PBM binding z-score is 0.435 in assay [7] and -0.128 in assay [8].
Turning to GCGACTGGGGCATCACCAGGTTACCATAACTTAA, the PBM binding z-score in assay [1] is 0.954; in assay [2], 0.961; in assay [3] it was 0.521; in assay [4], -0.237; in assay [5], 0.427; in assay [6], 1.92. Also, the PBM binding z-score in assay [7] is 0.551; in assay [8], -0.267.
For CCTTACGGGTCACGATGTTATAGCACGACGAGCG, the PBM binding z-score was found to be 3.21 in assay [1]; 5.22 in assay [2]; 5.07 in assay [3]; 0.775 in assay [4]; 5.71 in assay [5]; 2.88 in assay [6]. Moreover, the PBM binding z-score was determined as 0.472 in assay [7] and 0.567 in assay [8].
As to CCGACTGGGGCAGACAGGTTACCATACCATCCGG, the PBM binding z-score is 0.849 in assay [1]; 0.341 in assay [2]; 0.456 in assay [3]; -0.96 in assay [4]; 0.238 in assay [5]; -0.0397 in assay [6]. Also, the PBM binding z-score in assay [7] was 0.0396; in assay [8], -0.23.
For ATAACGAGGGCAATGAGTTGATAGCACGGGTGGC, the PBM binding z-score stood at 0.877 in assay [1]; 1.46 in assay [2]; 1.73 in assay [3]; 1.84 in assay [4]; 1.07 in assay [5]; 0.969 in assay [6]. Further, the PBM binding z-score was -0.389 in assay [7] and 3.01 in assay [8].
